# Out of some 360,000 compounds screened, about 16,000 (4.4%) were called active. Where a call stands in place of a potency, no number is given. Inconclusive results (about 9%) are left out. The call rests on the fitted dose curve; in most records, active means well fitted inhibition curve with a large enough effect; inconclusive means small, poorly fitted or top-dose-only effect; inactive means no such curve, though single readings can be large or run the other way. For the sample, actives were picked, then their nearest neighbours and some compounds at random.
# Target: Bromodomain adjacent to zinc finger domain protein 2B (Homo sapiens) (UniProt Q9UIF8)
# Sequence (Q9UIF8 whole entry, looked up, the tested form may be a part): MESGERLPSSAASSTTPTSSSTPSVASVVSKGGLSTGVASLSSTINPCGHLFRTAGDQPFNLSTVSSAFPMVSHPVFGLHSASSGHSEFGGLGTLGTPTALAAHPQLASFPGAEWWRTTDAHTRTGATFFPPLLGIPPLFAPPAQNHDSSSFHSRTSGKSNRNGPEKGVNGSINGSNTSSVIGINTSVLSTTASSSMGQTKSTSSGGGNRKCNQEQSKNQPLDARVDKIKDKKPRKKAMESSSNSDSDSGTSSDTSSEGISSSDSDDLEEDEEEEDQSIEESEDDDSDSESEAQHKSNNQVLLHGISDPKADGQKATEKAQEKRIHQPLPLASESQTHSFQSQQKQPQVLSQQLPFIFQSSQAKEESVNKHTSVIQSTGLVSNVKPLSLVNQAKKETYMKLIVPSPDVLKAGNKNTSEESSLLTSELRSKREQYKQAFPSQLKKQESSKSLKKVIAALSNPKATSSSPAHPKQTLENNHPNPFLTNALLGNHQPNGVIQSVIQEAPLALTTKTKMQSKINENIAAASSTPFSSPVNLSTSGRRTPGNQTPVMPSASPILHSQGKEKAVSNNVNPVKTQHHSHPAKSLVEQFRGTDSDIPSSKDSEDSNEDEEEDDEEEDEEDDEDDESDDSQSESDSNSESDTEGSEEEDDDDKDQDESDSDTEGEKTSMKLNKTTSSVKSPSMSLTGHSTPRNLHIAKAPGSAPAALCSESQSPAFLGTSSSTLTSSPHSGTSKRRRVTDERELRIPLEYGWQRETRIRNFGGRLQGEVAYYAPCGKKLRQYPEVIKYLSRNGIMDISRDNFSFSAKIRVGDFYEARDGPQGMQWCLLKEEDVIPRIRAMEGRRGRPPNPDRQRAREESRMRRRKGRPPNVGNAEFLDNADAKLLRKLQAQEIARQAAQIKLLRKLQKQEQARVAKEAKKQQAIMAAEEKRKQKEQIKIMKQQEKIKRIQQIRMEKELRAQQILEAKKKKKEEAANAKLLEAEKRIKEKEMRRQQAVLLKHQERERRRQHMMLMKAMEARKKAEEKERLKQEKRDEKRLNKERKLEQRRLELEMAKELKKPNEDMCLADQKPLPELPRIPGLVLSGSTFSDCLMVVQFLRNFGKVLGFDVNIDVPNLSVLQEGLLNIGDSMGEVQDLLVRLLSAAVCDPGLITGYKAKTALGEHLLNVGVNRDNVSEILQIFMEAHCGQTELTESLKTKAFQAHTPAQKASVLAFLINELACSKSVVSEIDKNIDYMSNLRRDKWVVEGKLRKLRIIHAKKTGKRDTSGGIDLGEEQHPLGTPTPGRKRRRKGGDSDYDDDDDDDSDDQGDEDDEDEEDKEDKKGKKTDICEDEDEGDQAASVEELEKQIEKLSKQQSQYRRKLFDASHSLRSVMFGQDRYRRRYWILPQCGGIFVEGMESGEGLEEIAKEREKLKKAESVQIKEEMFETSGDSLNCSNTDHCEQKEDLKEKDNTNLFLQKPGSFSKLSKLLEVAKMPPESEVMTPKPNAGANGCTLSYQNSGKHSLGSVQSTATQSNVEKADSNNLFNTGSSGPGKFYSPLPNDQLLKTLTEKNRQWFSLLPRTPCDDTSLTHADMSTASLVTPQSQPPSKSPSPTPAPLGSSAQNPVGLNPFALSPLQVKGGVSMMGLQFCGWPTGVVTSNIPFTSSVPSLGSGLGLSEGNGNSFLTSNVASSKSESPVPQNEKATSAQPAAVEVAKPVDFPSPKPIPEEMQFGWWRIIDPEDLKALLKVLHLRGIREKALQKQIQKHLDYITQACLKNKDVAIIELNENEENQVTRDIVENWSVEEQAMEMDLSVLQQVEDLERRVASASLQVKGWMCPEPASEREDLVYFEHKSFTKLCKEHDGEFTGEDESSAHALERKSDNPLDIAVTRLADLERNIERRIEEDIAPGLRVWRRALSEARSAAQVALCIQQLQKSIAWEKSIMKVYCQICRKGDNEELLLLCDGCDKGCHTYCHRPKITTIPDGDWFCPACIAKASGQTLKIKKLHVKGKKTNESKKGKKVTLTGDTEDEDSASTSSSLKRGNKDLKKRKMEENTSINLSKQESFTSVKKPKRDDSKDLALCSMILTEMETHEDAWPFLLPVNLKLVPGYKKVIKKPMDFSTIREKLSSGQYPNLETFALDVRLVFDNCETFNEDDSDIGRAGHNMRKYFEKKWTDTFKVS
# Experiment: qHTS Assay for Inhibitors of BAZ2B; further: nearly all actives have a fitted effect of over 60% in size
# Conditions: AlphaScreen BAZ2B-H3K14Ac peptide displacement; series mostly up to 114 µM
# Excerpt: BAZ2B (bromodomain adjacent to zinc finger domain, 2B) belongs to a family of ubiquitously expressed bromodomain containing proteins, which biological function has not yet been elucidated. […] The interaction of BAZ2B with ISWI mediated by the BAZ1 motif has recently been described. […] The protocol is based on the AlphaScreen (PerkinElmer) displacement assay developed by NCGC [5], but uses the peptide ligand Biot-H3K14Ac, a high affinity binding partner for BAZ2B, in an AlphaScreen format. Although AlphaScreen has significant advantages with its utility in a variety of epigenetic target assays, the primary screening data provided in this deposition should be used with caution due to the prevalence of screening artifacts. The top compound concentration tested was 110uM in this assay, which increases number of actives and potential artifacts. An AlphaScreen counterscreen is highly recommended to be run against any putative actives to eliminate non-specific artifacts. Alternatively, one can use other AlphaScreen assays in PubChem to filter out promiscuous hits. Eberharter, A. et al. ACF1 improves the effectiveness of nucleosome mobilization by ISWI through PHD-histone contacts. The EMBO journal 23, 4029-4039. 2004. PMID: 15457208 [2] Jones, M.H. et al. A novel family of bromodomain genes. Genomics 63, 40-45. 2000. PMID: 10662543 [3] Yasgar, et al. Compound Management for Quantitative High-Throughput Screening. JALA. 2008 Apr;13(2):79-89. PMID: 18496600 [4] Inglese, et al. Quantitative high-throughput screening: a titration-based approach that efficiently identifies biological activities in large chemical libraries. Proc Natl Acad Sci. 1;103(31):11473-8. 2006. PMID: 16864780 [5] Quinn et al. A chemiluminescence-based method for identification of histone lysine methyltransferase inhibitors. Mol Biosyst 6(5): 782-8. 2010. PMID: 20567762 [6] Baell,Holloway. New substructure filters for removal of pan assay interference compounds (PAINS) from screening libraries and for their exclusion in bioassays. J Med Chem. 53(7):2719-40. 2010. PMID: 20131845 NIH Molecular Libraries Probe Production Network [MLPCN] NIH Chemical Genomics Center [NCGC] Structural Genomics Consortium (SGC) NIH Grant: 5U54 MH084681-02
# To each well of a 1,536w plate, 2ul of BAZ2B protein (final 50nM) and 1ul biotinylated histone peptide acetylated at Lys14 [b-H3(5-23)K14Ac] (final 50nM) were added in 1x PBS buffer, pH 7.4, containing 0.01% Tween-20, using a nanoliter dispenser. Formation of a protein-peptide complex proceeded at room temperature for 30 min. A Kalypsys pin-tool was employed to transfer 23 nL of library compound solution in DMSO to each well. Following a 30 min incubation of the protein-peptide complex with compounds at room temperature, a mixture of 40 ug/mL each streptavidin-coated donor and nickel chelate acceptor AlphaScreen beads (final 10 ug/mL) were added in a 1ul dispense for a final volume of 4ul. A brief centrifugation followed (1000rpm, 1 min) and were then incubated protected from the light for 20 min at room temperature. Plates were read on an EnVision multilabel plate reader using the 1,536 plate HTS AlphaScreen aperture (excitation time 80 ms, measurement time 240 ms).
# Potency means the concentration at half of the fitted maximal effect.
row,SMILES,Potency
1,C=CCN1C(=O)NC(=O)/C(=C/c2ccc(OCC(=O)Nc3ccc(C)cc3)cc2)C1=O,50.1 µM (active)
2,CCN(CC)C(=O)Oc1ccc(NC(=O)N2CCOCC2)cc1,inactive
3,Cn1c(O)c(C(=Nc2ccc(F)cc2)c2ccccc2)c(=O)n(C)c1=O,inactive
4,O=C(c1ccccc1[N+](=O)[O-])N1CCC2(CC1)OCCO2,inactive
5,c1cncc(CNCCc2c[nH]c3ccccc23)c1,inactive
6,O=C(O)CCn1cc(C=C2C(=O)NC(=S)NC2=O)c(-c2cccc(Br)c2)n1,79.4 µM (active)
7,Cc1cc(C=C2C(=O)NC(=O)NC2=O)c(C)n1-c1ccncc1,inactive
8,COc1ccc2[nH]c3c(c2c1)CCN[C@H]3C,44.7 µM (active)
9,Cc1c(C(=O)O)cccc1-n1c(C)cc(/C=C2\C(=O)NC(=O)N(c3ccc4c(c3)OCO4)C2=O)c1C,56.2 µM (active)
10,Cc1c(Oc2cc(NN3CCCCC3)c([N+](=O)[O-])cc2[N+](=O)[O-])cccc1[N+](=O)[O-],inactive
11,CN(C)C(=O)Oc1ccc(NC(=O)N2CCOCC2)cc1,inactive
12,CN1C2C=C(N(C(=O)c3ccc(Cl)cc3)c3ccccc3)CC1CC2 (stereo not given),inactive
13,CCCCn1c(O)c(C(CC)=NCc2ccco2)c(=O)[nH]c1=O,inactive
14,OC(CNC1CCCCC1)c1ccccc1 (stereo not given),inactive
15,COC(=O)C1=C(c2c(C)noc2C)C[C@@H]2CC[C@H]1N2C(=O)NCc1ccc2c(c1)OCO2,inactive
16,CCOc1ccc(-c2cc(C)[n+](CCN(CC)CC)c(-c3ccc(OCC)cc3)c2)cc1,inactive
17,Cc1cc(/C=C2/C(=O)NC(=O)N(Cc3ccco3)C2=O)c(C)n1-c1ccc(C(=O)O)cc1,56.2 µM (active)
18,CN(C)C(=O)Oc1ccc2c(c1)O/C(=C\c1ccccc1)C2=O,inactive
19,O=C1NC(=O)N(Cc2ccco2)C(=O)/C1=C\c1cccn1CCOc1ccccc1,28.2 µM (active)
20,CCOc1cc(N2CCOCC2)c(OCC)cc1NC(=O)C1=NN(c2cccc(C)c2)C(=O)CC1,8.91 µM (active)
21,COCCNC(=O)CN1C2CCC1CC(O)(c1cccnc1)C2 (stereo not given),inactive
22,COc1ccc(C(=O)C2CN(C)CC2C(=O)c2ccc(OC)cc2)cc1 (stereo not given),inactive
23,COC(=O)C1=C(c2ccc(-c3ccccc3)c(F)c2)C[C@@H]2CC[C@H]1N2C(=O)NCc1ccc(F)cc1,inactive
24,O=c1[nH]c(=O)n(CCc2ccc(F)cc2)c(O)c1/C=N/N1CCCCC1,inactive
25,Cc1cccc(Cn2cccc(C(=O)Nc3ccc4c(c3)OCCO4)c2=O)c1,inactive

row,SMILES,Potency
1,CCCCC(=O)N/N=C/c1c(O)n(CC)c(=S)n(CC)c1=O,inactive
2,COC(=O)C1=C(c2ccc(F)cc2OCc2ccccc2)C[C@@H]2CC[C@H]1N2C(=O)NCc1ccc(OC)c(OC)c1,inactive
3,COC(=O)C1=C(c2ccc(C(C)=O)cc2)C[C@@H]2CC[C@H]1N2C(=O)NCCNC(C)=O,inactive
4,COC(=O)C1=C(c2ccc(Cl)c(C(F)(F)F)c2)C[C@@H]2CC[C@H]1N2C(=O)NC1CC1,inactive
5,CNC(=O)O/N=C(\N)Cc1csc2ccc(Cl)cc12,inactive
6,CN(C)CC1Oc2ccccc2OC1(O)c1ccccc1 (stereo not given),inactive
7,CC1=CC(=Cc2sc3ccccc3[n+]2C)C=C(C)O1,inactive
8,CC[N+](C)(CC)CCC[n+]1c(-c2ccccc2)c2cc(N)ccc2c2ccc(N)cc21,44.7 µM (active)
9,COC(=O)C1=C(c2ccc3ccccc3c2)C[C@@H]2CC[C@H]1N2C(=O)NCCO,inactive
10,CC(C)c1ccc(OCC(=O)N2CCCN(C)CC2)cc1,inactive
11,COC(=O)C1=C(c2ccccc2OCc2ccccc2)C[C@@H]2CC[C@H]1N2C(=O)NCc1ccc(OC)cc1,inactive
12,O=C1N=c2ccccc2=C/C1=C\c1c(O)[nH]c(=S)[nH]c1=O,inactive
13,Cc1ccc(C(C)C)c(OCC(=O)N2CCN(CC(=O)N3CCOCC3)CC2)c1,inactive
14,CCC(=NCCc1ccccc1)c1c(O)n(C2CCCCC2)c(=O)[nH]c1=O,inactive
15,CC/C(=N\NC(=O)c1ccccc1O)c1c(O)n(Cc2ccccc2)c(=O)[nH]c1=O,inactive
16,C=CCN(CC=C)C(=O)Nc1ccc(OCC)cc1,inactive
17,Cc1cccc(-n2c(O)c(C=NC34CN5CN(CN(C5)C3)C4)c(=O)[nH]c2=O)c1,inactive
18,COc1ccc(CN2CCN(c3ccccc3F)CC2)c(OC)c1,50.1 µM (active)
19,C/C(CCc1c[nH]c2ccccc12)=N\O,inactive
20,CN1CCC(OC(=O)c2cccc(F)c2)CC1,inactive
21,COC(=O)C1=C(c2ccc(F)cc2F)C[C@@H]2CC[C@H]1N2C(=O)NC1CC1,inactive
22,O=C(COC(=O)c1ccccc1)Nc1ccccc1Sc1ccccc1,inactive
23,Cc1ccc(C2CN(C)CC2C(=O)c2ccc(F)cc2)cc1 (stereo not given),inactive
24,COC(=O)C1=C(c2ccc(F)cc2OCc2ccccc2)C[C@@H]2CC[C@H]1N2C(=O)NCc1ccc(C(C)(C)C)cc1,inactive
25,O=c1[nH]c(=O)n(-c2ccccc2)c(O)c1C=NC12CN3CN(CN(C3)C1)C2,inactive

row,SMILES,Potency
1,CCCCn1c(=O)c(C(=O)Nc2ccccc2Cl)c(O)c2ccccc21,inactive
2,O=C(Cc1ccccc1[N+](=O)[O-])N1CCN(Cc2ccc3c(c2)OCO3)CC1,inactive
3,COc1cccc(C(=O)N2C[C@H]3C[C@@H](C2)c2cccc(=O)n2C3)c1,inactive
4,Cn1cc(C(=O)OCC(=O)N2CCCC2)c2ccccc21,inactive
5,COC(=O)C1=C(c2ccc(F)cc2OCc2ccccc2)C[C@@H]2CC[C@H]1N2C(=O)NCc1ccc2[nH]ccc2c1,inactive
6,COc1ccc(CNCCc2c[nH]c3ccccc23)cc1OC,50.1 µM (active)
7,O=C(Nc1ccc(Cl)cc1C(=O)c1ccccc1)c1cc(Cl)cc(Cl)c1,inactive
8,COC(=O)C1=C(c2cccc(OCc3ccccc3)c2)C[C@@H]2CC[C@H]1N2C(=O)NCc1ccc(Br)cc1,inactive
9,CC(=O)Nc1ccc(C(=O)C(Cc2ccccc2)N(C)C)cc1 (stereo not given),inactive
10,CCN1CCN(c2nc3c(c(=O)[nH]2)CCC3)CC1,inactive
11,COc1cc(Cn2c(N)c(C(=O)NCc3ccco3)c3nc4ccccc4nc32)cc(OC)c1OC,inactive
12,O=C(Cc1ccc(Cl)cc1)NCCN1CCN(C(=O)Cc2ccc(Cl)cc2)CC1,inactive
13,Cc1ccc(CN2CCCC(C(=O)c3ccc4c(c3)OCO4)C2)cc1C (stereo not given),inactive
14,CCC(=NCc1ccco1)c1c(O)n(Cc2ccccc2)c(=O)[nH]c1=O,50.1 µM (active)
15,Cc1cccc(N2C(=O)NC(=O)/C(=C\c3cnn(-c4ccccc4)c3)C2=O)c1,inactive
16,CC1CCC(N(C)C2CCN(C)CC2)CC1 (stereo not given),inactive
17,CC(Cc1ccccc1)NCCC(c1ccccc1)c1ccccc1 (stereo not given),inactive
18,CCN(CC)C(=O)c1ccc(NC(=O)c2sccc2-c2ccccc2)cc1,inactive
19,Cc1ccc(S(=O)(=O)N(C)c2ccc(C(=O)NCC3(N(C)C)CCCCC3)cc2)cc1,inactive
20,C=CCN1C(=O)C2(C(C(=O)OCC)=C(N)Oc3c2c(=O)oc2ccccc32)c2ccccc21 (stereo not given),inactive
21,C[C@]12CC[C@H](O)C[C@H]1CC[C@@H]1C2CC[C@]2(C)[C@@H](C3=CC(=O)OC3)[C@@H](O)C[C@]12O (stereo not given in full),inactive
22,C[C@@H]1CC[C@@]2(OC1)O[C@H]1C[C@H]3[C@@H]4CC=C5C[C@@H](O)[C@H](O)C[C@]5(C)C4CC[C@]3(C)[C@H]1[C@@H]2C (stereo not given in full),inactive
23,c1cc2c(cc1[C@H]1OC[C@H]3[C@@H]1CO[C@@H]3c1ccc3c(c1)OCO3)OCO2,inactive
24,CCOC(=O)C1(Cc2ccc(Cl)cc2)CCN(C(C)CCn2cccn2)CC1 (stereo not given),inactive
25,CNC(=O)O/N=C(\N)Cc1csc2ccccc12,inactive

row,SMILES,Potency
1,COc1ccc(N=Cc2c(O)n(C)c(=O)[nH]c2=O)cc1,inactive
2,COC(=O)C1=C(c2cccc(OCc3ccccc3)c2)C[C@@H]2CC[C@H]1N2C(=O)NNCc1ccccc1,inactive
3,Cc1cccc(NC(=O)N2CC3CC(C2)c2cccc(=O)n2C3)c1 (stereo not given),inactive
4,Cc1ccc(-n2c(C)cc(/C=C3\C(=O)NC(=O)N(C)C3=O)c2C)cc1C,inactive
5,COc1ccccc1NC(=O)N1C[C@@H]2C[C@@H](C1)c1cccc(=O)n1C2,inactive
6,CCC1(C)CC(CCNCc2ccc(N(C)C)cc2)(c2ccc(F)cc2)CCO1 (stereo not given),35.5 µM (active)
7,CN1CCN(Cc2ccccc2C(F)(F)F)CC1,inactive
8,CCc1ccc(OCC(=O)N2CCN(CC(=O)Nc3ccccc3Cl)CC2)cc1,inactive
9,Cc1cc(=O)oc2c(C)c(OCC(=O)N3CCN(Cc4ccc5c(c4)OCO5)CC3)ccc12,inactive
10,COC(=O)C1=C(c2ccc(Cl)c(C(F)(F)F)c2)C[C@@H]2CC[C@H]1N2C(=O)NC(C)C,inactive
11,O=C1NC(=O)N(c2ccccc2)C(=O)/C1=C/c1ccc([N+](=O)[O-])s1,35.5 µM (active)
12,COc1ccc(CNCCc2ccc3c(c2)OCO3)c(OC)c1OC,50.1 µM (active)
13,O=C(O)c1ccccc1NC(=O)C1C2CCC(O2)C1C(=O)O (stereo not given),inactive
14,COc1ccc(N2C(=O)/C(=C/c3ccco3)C(=O)NC2=S)cc1,3.55 µM (active)
15,c1ccc(CCNC2CCCCCC2)cc1,70.8 µM (active)
16,O=C(CCC(=O)N1C[C@H]2C[C@@H](C1)c1cccc(=O)n1C2)NCc1ccccc1C(F)(F)F,inactive
17,CC(C)n1c(=O)c(C=Nc2ccc(Br)cc2)c(O)n(Cc2ccco2)c1=O,inactive
18,Cc1cc(N2C(=O)C3CCCN3C2c2ccc(Cl)c(Cl)c2)no1 (stereo not given),inactive
19,Cc1ccccc1N1C(=O)NC(=O)/C(=C\c2cc(C)n(C)c2C)C1=O,inactive
20,O=C(OCC1O[C@@H](OC(=O)c2cc(O)c(O)c(O)c2)[C@@H](OC(=O)c2cc(O)c(O)c(O)c2)[C@@H](OC(=O)c2cc(O)c(O)c(O)c2)[C@@H]1OC(=O)c1cc(O)c(O)c(O)c1)c1cc(O)c(O)c(O)c1 (stereo not given in full),0.708 µM (active)
21,Fc1ccc(N2CCN(Cc3ccc4c(c3)OCO4)CC2)cc1,56.2 µM (active)
22,c1cc2c(cc1CCNC1CCCCCC1)OCO2,17.8 µM (active)
23,COc1cccc(N2C(=O)NC(=O)/C(=C\c3cn(C)c4ccccc34)C2=O)c1,inactive
24,O=c1[nH]c(=O)n(Cc2ccccc2)c(O)c1/C=N/Nc1c(F)c(F)c(F)c(F)c1F,inactive
25,COc1ccccc1CN1CCN(C(=O)Cc2ccccc2)CC1,50.1 µM (active)

# Source: PubChem BioAssay AID504333 (National Center for Advancing Translational Sciences (NCATS), 2011)
